Screens as filed in PubChem BioAssay.
Shown are actives, neighbours in structure and some others; about 1.6% of the full set was active somewhere.
KCNH2 3.1 block – blocks the human KCNH2 3.1 channel isoform; U2OS KCNH2 3.1, thallium flux FluxOr; active compounds read low; activity change, % (tested at about 1.8 µM); AID 720553; actives 0.95% (n = 340,000);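 active = maximum activity change below -70%; inconclusive = maximum activity change from -70% to -50%; inactive = maximum activity change above -50%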;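 note: thallium influx rate constant from kinetic fluorescence after stimulation buffer; % is set by controls: 0 for no effect and ±100 for the full control effect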
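Thallium flux read-out: FluxOr dye with Red40 quencher in HBSS/HEPES, 45 min at RT. Rate constants from kinetic reads were normalized to positive and negative DMSO controls. Cells: U2OS virally expressing the 3.1 isoform.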
GRP78 ERSR act – ER stress response induction in glioma | U87-MG GRP78 promoter luciferase reporter, 16 h | Potency, µM, without a hit: at the top dose activation, most hits filed as activators | actives 0.02% (n = 420,000); active = well fitted activation curve with a large enough effect; inconclusive = small, poorly fitted or top-dose-only effect; inactive = no such curve, though single readings can be large or run the other way; note: potency is the fitted concentration of half-maximal effect; series mostly up to about 76 µM; % of control where 0% means no effect; nearly all actives have a fitted effect of over 35% in size
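Stably transfected U87-MG human glioma cells carrying a GRP78-based luminescent sensor were seeded at 1000 cells/well, pin-dosed with compounds and incubated 16 h. Luciferase reagent was then added, and end-point luminescence was read after 10 min at room temperature.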
gsp antag – gsp mutant antagonism. gsp-mutant cells, cAMP HTRF, 30 min. Potency, µM (top dose mostly 76.9 µM), for the others: top-dose activity change, negative = inhibition, actives largely listed as inhibitors. actives 0.4% (n = 340,000); calls by dose curve; cell line not stated here;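 note: intracellular cAMP measured with PDE inhibitor Ro 20-1724 present during compound exposure; potency is the fitted concentration of half-maximal effect; % is set by controls: 0 for no effect and ±100 for the full control effect; nearly all actives have a fitted effect of over 65% in size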
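Cells in G418 medium, seeded 16-24 h, 37C; buffer exchange to DPBS + 1 mM CaCl2, 0.5 mM MgCl2, 0.05% BSA; cpds in DMSO + […] (300 uM stock), 30 min 37C; HTRF cAMP detection.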
hERG WT inh – KCNH2 (human, wildtype) channel inhibition; Q12809; U2OS, BacMam KCNH2, thallium flux FluxOr; active compounds read low; activity change, % at 1.84 µM; actives 0.37% (n = 340,000); AID 720551;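 active = maximum activity change below -70%; inconclusive = maximum activity change between -70% and -50%; inactive = maximum activity change above -50%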; note: % is set by controls: 0 for no effect and ±100 for the full control effect
Target sequence (Q12809 whole entry, looked up): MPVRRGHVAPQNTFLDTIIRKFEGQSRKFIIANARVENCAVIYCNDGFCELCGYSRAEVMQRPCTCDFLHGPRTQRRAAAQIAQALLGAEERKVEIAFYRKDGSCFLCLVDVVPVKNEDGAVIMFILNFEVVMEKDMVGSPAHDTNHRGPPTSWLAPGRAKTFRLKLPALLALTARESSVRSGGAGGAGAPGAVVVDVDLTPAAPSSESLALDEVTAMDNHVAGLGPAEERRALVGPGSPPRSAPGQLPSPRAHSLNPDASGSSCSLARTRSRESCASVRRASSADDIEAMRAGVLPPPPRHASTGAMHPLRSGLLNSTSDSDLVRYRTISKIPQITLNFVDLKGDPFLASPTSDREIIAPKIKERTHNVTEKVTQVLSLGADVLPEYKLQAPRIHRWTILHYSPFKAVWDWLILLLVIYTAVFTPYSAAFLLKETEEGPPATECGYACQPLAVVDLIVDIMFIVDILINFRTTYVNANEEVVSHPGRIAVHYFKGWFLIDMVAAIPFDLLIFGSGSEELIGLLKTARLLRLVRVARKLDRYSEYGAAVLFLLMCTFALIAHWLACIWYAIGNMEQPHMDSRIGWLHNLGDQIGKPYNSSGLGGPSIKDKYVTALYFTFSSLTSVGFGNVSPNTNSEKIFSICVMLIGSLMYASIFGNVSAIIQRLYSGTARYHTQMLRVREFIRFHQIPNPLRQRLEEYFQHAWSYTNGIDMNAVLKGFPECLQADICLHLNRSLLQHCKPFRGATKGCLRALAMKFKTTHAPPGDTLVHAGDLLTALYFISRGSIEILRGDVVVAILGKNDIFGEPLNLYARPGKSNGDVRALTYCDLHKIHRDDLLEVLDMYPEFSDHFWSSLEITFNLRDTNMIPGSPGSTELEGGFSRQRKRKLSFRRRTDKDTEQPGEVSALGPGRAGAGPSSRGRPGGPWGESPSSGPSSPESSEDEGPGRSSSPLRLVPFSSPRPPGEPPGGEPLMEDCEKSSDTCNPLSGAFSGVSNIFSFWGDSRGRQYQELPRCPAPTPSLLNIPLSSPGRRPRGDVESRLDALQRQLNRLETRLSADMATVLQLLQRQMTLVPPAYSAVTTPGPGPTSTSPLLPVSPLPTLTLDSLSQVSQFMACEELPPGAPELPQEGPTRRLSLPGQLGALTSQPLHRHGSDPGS
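U2OS cells were transduced with wild-type KCNH2 virus (2.03 x 10^8 / mL) for 4 h at room temperature, then cultured overnight at 37 C. Thallium flux was read with FluxOr dye. Rate constants were normalized to DMSO controls.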
gsp ag – activates gsp, the McCune-Albright syndrome mutation | gsp mutant cells, cAMP HTRF, 30 min | AID 624287 | Potency, µM (titrated, usually from 76.9 µM), without a hit: top-dose activation (cAMP increase), actives largely listed as activators | actives 0.13% (n = 340,000); active = well fitted activation curve with a large enough effect; inconclusive = small, poorly fitted or top-dose-only effect, or another doubt; inactive = no such curve, though single readings can be large or run the other way; cell line not stated here;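 note: phosphodiesterase inhibitor Ro 20-1724 added with compounds to block cAMP breakdown; potency is the fitted concentration of half-maximal effect; nearly all actives have a fitted effect of over 60% in size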
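Cells in DMEM/10% FBS with G418 were pretreated with compounds in DMSO plus […] (300 uM stock) for 30 min at 37C. cAMP was measured by HTRF (cAMP-d2 plus anti-cAMP antibody-K) after 30 min at room temperature.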
pAkt inh – inhibitors of Akt phosphorylation. Neuro2A IGF-stimulated pAkt S473 HTRF, 20 min; active compounds read low. activity change, % for hits at 50 µM. actives 0.32% (n = 360,000); in the data active = activity change below about -80%; inconclusive = mostly about -51% to -80%; note: % is set by controls: 0 for no effect and ±100 for the full control effect
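Neuro2A cells in DMEM with 0.5% FBS, overnight at 37 deg C, given compound at single 50 µM final, then IGF (6 nM final) for 20 min at 37 deg C. Lysed; phospho-Akt Ser473 by HTRF after 24 h, 665/615 ratio.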
An asterisk follows results filed as active; i = inactive; ? = inconclusive; . = no result given; [ ] = another dose, or the depositor's remark.

SMILES | KCNH2 3.1 block | GRP78 ERSR act | gsp antag | hERG WT inh | gsp ag | pAkt inh
CN(Cc1ccco1)c1ncnc2ccc(-c3cccc(NS(C)(=O)=O)c3)cc12 | . | -4.5% | . | . | . | .
Cc1c(Br)cnc2ccccc12 | . | -1.2% | . | . | . | .
CCCSc1nc(N)c(C#N)c(-c2ccc(C)cc2)c1C#N | -1.7 | -7.4% | 13.2% | 2.0 | -5.1% | -90.5%*
Cc1ncc2c(c1CNC(=O)c1ccccc1F)CCN(C(=O)c1[nH]c3ccc(Cl)cc3c1C)C2 | . | -3.9% | . | . | . | .
CCOC(=O)NC(=O)/C(C#N)=C\NNc1ncc(C(F)(F)F)cc1Cl | 9.6 | -0.8% | 10.5% | -71.1* | -2.3% | i
O=C(Nc1ccccc1-c1nc2ccccc2s1)c1ccco1 | 3.5 | -1.0% | 23.8% | -5.8 | 25.1µM* | i
O=C(Nc1ccc(Cc2ccncc2)cc1)c1ccc(S(=O)(=O)N2CCCC2)cc1 | -7.7 | -4.5% | 50.1µM* | 26.5 | 8.4% | i
CCC1S/C(=N/N=C/c2ccco2)N(c2ccc(F)cc2)C1=O (stereo not given) | . | -6.0% | 7.9% | 6.0 | -6.9% | i
COc1ccc(-c2cncnc2-c2ccc(OC)cc2O)cc1 | 33.7 | -0.7% | -20.1% | 6.7 | 23.6% | i
COc1ccc(CN2C3CCC2CC(NC(=O)c2cccc(F)c2)C3)cc1 (stereo not given) | -84.2* | -1.2% | 16.4% | -25.9 | 31.5% | i
CC1CN(c2cc3c(cc2F)c(=O)c(C(=O)O)cn3-c2ccc(F)cc2F)CCN1 (stereo not given) | . | -2.6% | . | . | . | .
Cc1cc(C)nc(/N=C(\N)Nc2ccc(-c3ccccc3)cc2)n1 | -79.8* | -9.7% | -8.9% | 31.6 | 1.9%[15.4 µM] | i
CN(C(=O)COc1ccccc1C(=O)NCCOc1ccccc1)c1ccccc1 | 1.3 | -9.5% | 35.5µM* | -2.2 | -17.6% | i
CC[C@@H](C)C(NC(=O)OC(C)(C)C)c1cn([C@@H](CCCCNC(=O)OC(C)(C)C)C(=O)N2CCN(C(=O)OC(C)(C)C)CC2)nn1 (stereo not given in full) | -5.0 | -2.7% | -9.8% | -290.5* | . | i
Cc1nc(C)c(CC(=O)N2CCOc3ccc(CN4CCOCC4)cc3C2)s1 | . | -4.9% | . | . | . | .
CCCCCCSc1cc(-c2nc3cc(C)ccn3c2NCCCC)ccc1OC | -110.6* | -0.5% | -3.0% | -80.3* | . | i
Cc1c(C(=O)NCc2ccc3c(c2)OCO3)oc2ccc(S(=O)(=O)N3CCCCCC3)cc12 | -3.6 | -2.7% | -13.6% | -15.5 | 0.3% | -112.3%*
O=C(Cn1nc2ccccc2n1)N1CCOc2ccc(CN3CCc4sccc4C3)cc2C1 | . | 2.4% | . | . | . | .
COc1ccc(OCCC(=O)OCC(=O)NCc2ccco2)cc1 | 5.5 | -2.1% | -23.6% | 12.9 | 25.5% | i
O=C1c2ccccc2C(=O)C1c1ccnc2ccccc12 | -13.3 | -6.3% | -1.5% | -5.1 | -18.3% | -122.4%*
CCn1c(SCC(=O)Nc2ccccc2C(=O)OC)nnc1-c1cccc(C)c1 | -170.8* | -4.0% | -15.8% | -0.3 | -18.6% | i
COc1ccc(CC2(CO)CCN(CC3=Cc4cc(Cl)ccc4OC3)CC2)cc1 | -74.3* | -3.1% | 0.2% | -40.7 | -8.0% | i
CCn1ccc(C(=O)Nc2ccccc2Cl)n1 | 0.1 | -4.3% | 50.1µM* | . | -29.5% | i
CCNc1nc(C)c2cc(Br)c(=O)n(CC)c2n1 | 5.3 | -3.4% | 8.1% | ? | 20µM* | -103.6%*
COC(=O)CSc1nnc(CSc2nc(C)cc(C)n2)n1Cc1ccco1 | -7.4 | -4.8% | 6.1% | -1.5 | 7.9% | -96.6%*
SMILES | KCNH2 3.1 block | GRP78 ERSR act | gsp antag | hERG WT inh | gsp ag | pAkt inh
COc1ccc(CNC(=O)C2(CC3CC(c4ccccc4)=NO3)CCN(C(=O)CCCCCBr)CC2)cc1 (stereo not given) | -133.0* | -2.7% | -6.0% | -112.5* | -29.7% | i
O=C(CCCCCBr)N1CCC(CC2CC(c3cccc(Br)c3)=NO2)(C(=O)NCC2CCCCC2)CC1 (stereo not given) | -39.9 | -1.4% | -12.0% | -8.4 | 21.5% | i
O=C1CN(CCN2CC(=O)NC(=O)C2)CC(=O)N1 | . | -3.2% | . | . | . | .
Cc1nc(C)n(CC(=O)NCC2Cc3cc(-c4cccc(OC(F)(F)F)c4)ccc3O2)n1 (stereo not given) | . | -0.3% | . | . | . | .
CC(C)(CO)NS(=O)(=O)c1ccc2c(c1)C(=NO)c1cc(S(=O)(=O)NC(C)(C)CO)ccc1-2 | -8.8 | -1.6% | 5.5% | 1.1 | 7.08µM* | i
Cc1ccc(C(=O)CC(=O)c2ccc(C(C)(C)C)cc2)cc1 | -102.3* | -2.8% | 0.7% | 6.7 | -37.6% | i
O=C1OC2(c3cc(I)c(O)c(I)c3Oc3c2cc(I)c(O)c3I)c2c(Cl)c(Cl)c(Cl)c(Cl)c21 | . | -9.5% | . | . | . | .
COc1ccc([C@H]2CC(=O)C=C(c3ccc(CNC(=O)OC(C)(C)C)cc3)C2)cc1 | 4.0 | -6.4% | 35.5µM* | 1.0 | 9.8% | i
Brc1ccc2ncnc(Nc3ccc(N4CCOCC4)cc3)c2c1 | -104.5* | -3.7% | 7.9% | 1.5 | -9.1% | i
COc1ccc(C(NC(=O)c2c(F)c(F)c(F)c(F)c2F)c2ccccc2)cc1 (stereo not given) | -3.8 | -6.0% | 31.6µM* | -3.2 | -37.9% | i
COc1ccc(CCNCC(O)COc2ccc(Cl)cc2)cc1OC (stereo not given) | ? | -1.2% | 9.2% | 37.0 | -18.1% | i
COc1ccc(NC(=O)CN(C)C(=O)c2cccc(NS(=O)(=O)c3ccc(Br)cc3)c2)cc1 | -126.6* | -2.6% | -4.9% | -8.1 | 1.2%[15.4 µM] | i
COc1ccc(NC(=O)CSc2nnc(-c3ccccc3)n2Cc2ccco2)cc1OC | 6.4 | -5.6% | -12.1% | -17.5 | -31.6% | i
CC(=O)Oc1ccc2c(c1)Oc1cc(OC(C)=O)ccc1C21OC(=O)c2ccccc21 | -145.7* | -2.4% | ? | -122.1* | 4.3% | i
COc1ccc(CN2CCCC(c3nc(-c4ccncc4)ncc3-c3ccccc3)C2)c(OC)c1OC (stereo not given) | . | -6.6% | . | . | . | .
O=C(CCCN1C(=O)c2ccccc2C1=O)NCCCn1ccnc1 | 7.8 | -5.3% | 10.1% | 13.5 | -23.6% | i
CCCCn1c(=N)n(CC(O)COc2ccccc2)c2ccccc21 (stereo not given) | -22.7 | -6.0% | 9.4% | 8.1 | 6.1% | i
COc1ccccc1-c1ccnc(-n2ncc(C(=O)NCCc3ccccn3)c2C)n1 | . | -0.8% | . | . | . | .
